Experimental data: PubChem BioAssay (EPA / NIEHS)
Inconclusive results are not listed. Activity calls are given as the source filed them. The calls were made as follows, unless noted: active = hit-call score of the fitted dose curve at least 0.9, where 1 is the maximum; inconclusive = response in the unintended direction; inactive = score below 0.9.

Key:
[1] = molecular target: rat Peripheral-type Benzodiazepine Receptor (PBR), Tspo (gene 24230) (UniProt P16257); assay: NVS_MP_rPBR: NovaScreen (NVS) Membrane Protein Assay for rat Peripheral-type Benzodiazepine Receptor (PBR) (AID 2283335)
rat Peripheral-type Benzodiazepine Receptor (PBR), Tspo (gene 24230), sequence (P16257 whole entry, looked up): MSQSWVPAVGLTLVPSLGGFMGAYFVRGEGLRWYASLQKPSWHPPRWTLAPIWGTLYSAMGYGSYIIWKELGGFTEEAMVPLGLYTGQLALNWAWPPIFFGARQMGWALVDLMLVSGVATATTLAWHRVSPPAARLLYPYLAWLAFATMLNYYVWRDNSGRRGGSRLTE
In short: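 Single-concentration duplicate screening at 25 uM preceded concentration-series retesting of actives. Binding of a specific radioligand to rat kidney membrane PBR was read by filtration radiodetection after 1 h, with plate-wise positive and negative controls.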

[2] = molecular target: bovine Estrogen Receptor (ER), ESR1 (gene 407238) (UniProt P49884); assay: NVS_NR_bER: NovaScreen (NVS) Nuclear Receptor Binding Assay for bovine Estrogen Receptor (ER) (AID 2283345);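 also: actives lower the bound radioligand count which means they displace the ER ligand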
bovine Estrogen Receptor (ER), ESR1 (gene 407238), sequence (P49884 whole entry, looked up): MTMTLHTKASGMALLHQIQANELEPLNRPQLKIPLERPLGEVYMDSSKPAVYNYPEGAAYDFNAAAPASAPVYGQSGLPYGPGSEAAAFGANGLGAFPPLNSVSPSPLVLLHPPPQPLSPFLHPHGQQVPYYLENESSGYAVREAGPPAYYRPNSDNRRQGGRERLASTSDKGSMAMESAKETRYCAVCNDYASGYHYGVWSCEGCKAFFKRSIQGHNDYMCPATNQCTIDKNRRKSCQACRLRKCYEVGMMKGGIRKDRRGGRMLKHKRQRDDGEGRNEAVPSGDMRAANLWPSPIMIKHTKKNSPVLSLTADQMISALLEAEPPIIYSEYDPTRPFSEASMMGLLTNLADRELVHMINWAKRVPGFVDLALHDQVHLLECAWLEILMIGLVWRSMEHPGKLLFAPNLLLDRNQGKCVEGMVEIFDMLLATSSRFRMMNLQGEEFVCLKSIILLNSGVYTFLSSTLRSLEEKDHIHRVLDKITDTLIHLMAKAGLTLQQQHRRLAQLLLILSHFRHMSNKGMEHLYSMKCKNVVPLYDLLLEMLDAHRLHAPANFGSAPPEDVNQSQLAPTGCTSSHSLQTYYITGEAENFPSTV
In short: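 Bovine uterine membranes; tritiated or iodinated radioligand; competitive displacement; 18 h; scintillation read; DMSO negative control; 25 uM duplicates, then concentration series for actives.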

[3] = molecular target: Estrogen receptor (Homo sapiens) (UniProt P03372); assay: NVS_NR_hER: NovaScreen (NVS) Nuclear Receptor Binding Assay for human Estrogen Receptor (ER) (AID 2283348)
Estrogen receptor (Homo sapiens), sequence (P03372 whole entry, looked up, the tested form may be a part): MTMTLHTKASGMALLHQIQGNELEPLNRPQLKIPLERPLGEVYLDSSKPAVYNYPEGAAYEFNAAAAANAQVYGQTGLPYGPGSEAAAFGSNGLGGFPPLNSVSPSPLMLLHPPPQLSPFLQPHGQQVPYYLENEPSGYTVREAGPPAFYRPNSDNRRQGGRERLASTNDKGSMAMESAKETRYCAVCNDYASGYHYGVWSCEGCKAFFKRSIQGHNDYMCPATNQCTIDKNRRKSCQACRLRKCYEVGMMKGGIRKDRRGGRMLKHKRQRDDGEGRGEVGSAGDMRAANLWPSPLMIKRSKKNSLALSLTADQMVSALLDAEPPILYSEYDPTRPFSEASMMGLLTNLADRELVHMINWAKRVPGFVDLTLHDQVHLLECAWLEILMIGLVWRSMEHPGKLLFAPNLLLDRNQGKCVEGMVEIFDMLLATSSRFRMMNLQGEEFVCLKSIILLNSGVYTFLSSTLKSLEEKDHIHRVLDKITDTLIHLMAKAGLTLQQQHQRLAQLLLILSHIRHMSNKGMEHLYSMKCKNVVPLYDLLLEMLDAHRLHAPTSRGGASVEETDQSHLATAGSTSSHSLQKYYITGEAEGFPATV
In short: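 MCF7-derived receptor extract, radiolabelled ligand, competitive displacement. Read: scintillation counts at 18 h. DMSO = negative control/baseline. Primary 25 uM duplicate; follow-up concentration–response.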

[4] = molecular target: Estrogen receptor (Homo sapiens) (UniProt P03372); assay: OT_ER_ERaERa_1440: Odyssey Thera (OT) 24-hour HEK293T Protein-Complementation Assay for Estrogen Receptor-alpha/-alpha Homodimer (AID 2283349);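 also: hits raise fluorescence above DMSO for agonists and antagonists alike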
In short: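 Cells (HEK293T) carrying the fragment-tagged ERα LBD (aa 310-547) pair are treated with chemical for 24 hours. Nuclear and/or cytoplasmic fluorescence is then quantified on a laser scanning cytometer. Activity is scored as signal gain against DMSO.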

[5] = molecular target: Bile acid receptor (Homo sapiens) (UniProt Q96RI1); assay: NVS_NR_hFXR_Antagonist: NovaScreen (NVS) Nuclear Receptor Binding Assay for human Farnesoid X Receptor Antagonism (FXR) (AID 2283350)
In short: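 Antagonist-format time-resolved FRET binding assay with extracted human receptor protein, read 1 hour after compound addition. Compounds first screened at 25 uM in duplicate, then actives tested in concentration series, with loss of signal relative to DMSO.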

[6] = molecular target: Estrogen receptor (Homo sapiens) (UniProt P03372); assay: OT_ER_ERaERa_0480: Odyssey Thera (OT) 8-hour HEK293T Protein-Complementation Assay for Estrogen Receptor-alpha/-alpha Homodimer (AID 2283351);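 also: rise in fluorescence from reassembled reporter fragments on ERα LBD homodimer in nucleus or whole cell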
In short: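 Read-out: fluorescence intensity rise relative to DMSO, nuclear for agonists, nuclear plus cytoplasmic for antagonists. Construct is the ERα LBD (aa 310-547) homodimer fragment-complementation pair, stably expressed in HEK293T; exposure 8 h.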

[7] = molecular target: Estrogen receptor (Homo sapiens) + Estrogen receptor beta (Homo sapiens) (UniProt P03372+Q92731); assay: OT_ER_ERaERb_0480: Odyssey Thera (OT) 8-hour HEK293T Protein-Complementation Assay for Estrogen Receptor-alpha/-beta Heterodimer (AID 2283352)
Estrogen receptor (Homo sapiens) + Estrogen receptor beta (Homo sapiens), sequence (P03372 whole entry, looked up, the tested form may be a part): as above
Estrogen receptor (Homo sapiens) + Estrogen receptor beta (Homo sapiens), sequence (Q92731 whole entry, looked up, the tested form may be a part): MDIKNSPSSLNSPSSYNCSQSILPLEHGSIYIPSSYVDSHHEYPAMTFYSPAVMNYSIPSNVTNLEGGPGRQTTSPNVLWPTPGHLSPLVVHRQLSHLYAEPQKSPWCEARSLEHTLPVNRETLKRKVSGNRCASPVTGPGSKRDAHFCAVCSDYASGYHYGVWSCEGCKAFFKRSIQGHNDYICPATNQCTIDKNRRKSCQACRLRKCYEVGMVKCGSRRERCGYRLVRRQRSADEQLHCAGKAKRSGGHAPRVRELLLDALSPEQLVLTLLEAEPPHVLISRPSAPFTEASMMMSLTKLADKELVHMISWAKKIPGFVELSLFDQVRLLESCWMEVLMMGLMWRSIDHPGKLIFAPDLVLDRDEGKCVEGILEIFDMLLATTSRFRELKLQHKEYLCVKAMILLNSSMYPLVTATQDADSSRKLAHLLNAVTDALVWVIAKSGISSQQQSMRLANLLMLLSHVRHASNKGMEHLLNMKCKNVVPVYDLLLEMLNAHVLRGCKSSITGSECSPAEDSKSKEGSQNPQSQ
In short: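 Increase in mean fluorescence intensity, measured by laser scanning plate cytometry, reported ER-alpha/ER-beta LBD complementation in HEK293T cells after 8 h chemical exposure. DMSO served as baseline; basal signal is low, punctate and cytoplasmic.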

[8] = molecular target: Androgen Receptor/SRC-1 Co-activator, AR (gene 367) (UniProt P10275); assay: OT_AR_ARSRC1_0960: Odyssey Thera (OT) 16-hour HEK293T Protein-Complementation Assay for Androgen Receptor/SRC-1 Co-activator (AID 2283353);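 also: actives raise the signal above DMSO so potency reflects increased AR and SRC-1 complex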
Androgen Receptor/SRC-1 Co-activator, AR (gene 367), sequence (P10275 whole entry, looked up, the tested form may be a part): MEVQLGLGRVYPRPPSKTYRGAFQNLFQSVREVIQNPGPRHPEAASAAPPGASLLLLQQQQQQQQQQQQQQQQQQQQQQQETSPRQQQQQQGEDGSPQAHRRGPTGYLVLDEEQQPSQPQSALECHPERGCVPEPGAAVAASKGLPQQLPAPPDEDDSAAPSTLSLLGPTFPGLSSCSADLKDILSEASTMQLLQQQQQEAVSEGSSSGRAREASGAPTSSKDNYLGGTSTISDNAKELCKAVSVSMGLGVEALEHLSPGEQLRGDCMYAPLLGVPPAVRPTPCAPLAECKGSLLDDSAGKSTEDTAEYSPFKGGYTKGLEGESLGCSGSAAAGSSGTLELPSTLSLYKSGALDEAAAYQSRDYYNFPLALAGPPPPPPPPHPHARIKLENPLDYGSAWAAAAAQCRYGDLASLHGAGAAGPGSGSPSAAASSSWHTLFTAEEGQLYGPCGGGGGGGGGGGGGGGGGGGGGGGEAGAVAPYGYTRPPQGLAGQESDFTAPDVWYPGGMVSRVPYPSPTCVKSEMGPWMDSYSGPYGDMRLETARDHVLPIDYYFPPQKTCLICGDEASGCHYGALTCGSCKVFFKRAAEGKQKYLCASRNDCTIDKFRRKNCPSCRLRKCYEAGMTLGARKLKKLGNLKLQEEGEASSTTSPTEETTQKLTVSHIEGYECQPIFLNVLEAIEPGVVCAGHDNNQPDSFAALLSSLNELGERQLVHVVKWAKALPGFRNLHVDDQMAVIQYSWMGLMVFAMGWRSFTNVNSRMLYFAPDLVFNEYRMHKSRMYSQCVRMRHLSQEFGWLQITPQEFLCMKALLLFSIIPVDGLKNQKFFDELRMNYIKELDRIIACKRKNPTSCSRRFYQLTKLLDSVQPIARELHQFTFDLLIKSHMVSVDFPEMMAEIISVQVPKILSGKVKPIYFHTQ
In short: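 Readout: 488 nm nuclear-to-cytoplasmic fluorescence ratio from imaging of at least 400 cells per image, 16 h post-dose. Reporter is Venus YFP complementation between AR and SRC-1 fusions, stably expressed in HEK293T; activity scored upward relative to DMSO.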

[9] = molecular target: Androgen Receptor/SRC-1 Co-activator, AR (gene 367) (UniProt P10275); assay: OT_AR_ARSRC1_0480: Odyssey Thera (OT) 8-hour HEK293T Protein-Complementation Assay for Androgen Receptor/SRC-1 Co-activator (AID 2283354);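 also: hits raise the complementation signal above DMSO so AC50 marks enhancers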
In short: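 Split-Venus PCA, stable HEK293T, AR/SRC-1 fusions; 8 h exposure. Readout: 488nm N/C fluorescence ratio, ≥400 cells/image; fitted upward vs DMSO baseline.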

[10] = molecular target: rat Mineralocorticoid Receptor (MR), Nr3c2 (gene 25672) (UniProt P22199); assay: NVS_NR_rMR: NovaScreen (NVS) Nuclear Receptor Binding Assay for rat Mineralocorticoid Receptor (MR) (AID 2283355)
In short: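 Radioligand displacement, scintillation readout; tissue source adrenalectomized rat brain supernatant. Read 24 h post-dose. Screened in duplicate at 25 uM, DMSO negative control, controls on every plate; actives re-run in concentration series.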

[11] = molecular target: bovine Gamma-Aminobutyric Acid Type A Receptor Agonist (GABAR Agonist), GABRA1 (gene 780973) (UniProt P08219); assay: NVS_LGIC_bGABAR_Agonist: NovaScreen (NVS) Ligand-Gated Ion Channel Assay for bovine Gamma-Aminobutyric Acid Type A Receptor Agonist (GABAR Agonist) (AID 2283338)
bovine Gamma-Aminobutyric Acid Type A Receptor Agonist (GABAR Agonist), GABRA1 (gene 780973), sequence (P08219 whole entry, looked up): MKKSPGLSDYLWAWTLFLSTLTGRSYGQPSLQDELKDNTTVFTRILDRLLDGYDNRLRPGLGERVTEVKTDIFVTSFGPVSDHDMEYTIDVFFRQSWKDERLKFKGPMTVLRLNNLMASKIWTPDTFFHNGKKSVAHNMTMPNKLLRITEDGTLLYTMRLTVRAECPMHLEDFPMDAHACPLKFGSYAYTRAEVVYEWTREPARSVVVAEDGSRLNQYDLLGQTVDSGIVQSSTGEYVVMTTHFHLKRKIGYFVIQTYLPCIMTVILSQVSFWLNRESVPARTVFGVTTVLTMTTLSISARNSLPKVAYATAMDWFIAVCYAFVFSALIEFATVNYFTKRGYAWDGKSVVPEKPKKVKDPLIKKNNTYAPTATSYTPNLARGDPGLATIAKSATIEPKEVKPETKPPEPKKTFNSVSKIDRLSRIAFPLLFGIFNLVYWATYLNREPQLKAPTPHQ
In short: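 Radioligand binding to bovine cerebellar membranes in agonist format, read by filter-based scintillation counting after 1 h. Primary screen in duplicate at 25 uM, with actives followed in concentration series. Gain of signal versus DMSO.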

[12] = system: NCBI gene 100848466; assay: NVS_NR_bPR: NovaScreen (NVS) Nuclear Receptor Binding Assay for bovine Progextron Receptor (PR) (AID 2283343)
In short: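 Scintillation counts of bound radioligand were read 18 hours after chemical addition to membranes extracted from bovine uterus. Displacement was scored as loss of signal relative to DMSO controls. Screening began at 25 uM in duplicate.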

[13] = molecular target: human Constitutive Androstane Receptor (CAR), NR1I3 (gene 9970) (UniProt Q14994); assay: NVS_NR_hCAR_Antagonist: NovaScreen (NVS) Nuclear Receptor Binding Assay for human Constitutive Androstane Receptor Antagonism (CAR) (AID 2283344)
human Constitutive Androstane Receptor (CAR), NR1I3 (gene 9970), sequence (Q14994 whole entry, looked up): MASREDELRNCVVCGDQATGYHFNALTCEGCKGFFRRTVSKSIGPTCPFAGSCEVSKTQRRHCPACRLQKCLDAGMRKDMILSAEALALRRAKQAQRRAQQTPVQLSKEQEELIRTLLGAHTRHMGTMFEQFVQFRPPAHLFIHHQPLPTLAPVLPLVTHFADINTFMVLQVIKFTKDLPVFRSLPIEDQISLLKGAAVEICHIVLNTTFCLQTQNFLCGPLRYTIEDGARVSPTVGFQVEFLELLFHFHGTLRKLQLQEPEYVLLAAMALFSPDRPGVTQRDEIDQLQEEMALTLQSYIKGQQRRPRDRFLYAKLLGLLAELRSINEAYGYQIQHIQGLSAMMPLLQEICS
In short: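 Single 25 uM duplicate primary screen, with concentration-series follow-up on actives. Cell-free binding format run in antagonist mode, TR-FRET signal taken 1 h post-dose; activity is signal loss relative to DMSO.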

[14] = NVS_IC_rCaBTZCHL: NovaScreen (NVS) Ion Channel Assay for Calcium Channel, Type L, Benzothiazepine Site (CaBTZCHL) (AID 2283337)
In short: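 Rat cortical membrane preparation, cell-free. Radioligand displaced by test chemical; 1.5 h incubation; filtration, scintillation count. DMSO = negative control/baseline. Primary: duplicate, 25 uM; secondary: concentration series.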

[15] = system: guinea pig Histamine Receptor (H2), gene 100729734; assay: NVS_GPCR_gH2: NovaScreen (NVS) G Protein-Coupled Receptor Assay for guinea pig Histamine Receptor (H2) (AID 2283342)
In short: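 Guinea pig striatal membrane preparation with specific radioligand; bound counts measured by filtration and scintillation 1 h post-dosing, DMSO as baseline. Chemicals passing a 25 uM duplicate screen were titrated to a 50 uM maximum.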

[16] = molecular target: chimpanzee Androgen Receptor (AR), AR (gene 747460) (UniProt O97775); assay: NVS_NR_cAR: NovaScreen (NVS) Nuclear Receptor Binding Assay for chimpanzee Androgen Receptor (AR) (AID 2283346);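 also: radioligand displacement from AR measured by scintillation counting in a cell-free assay; a loss of bound radioligand signal versus DMSO counts as binding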
chimpanzee Androgen Receptor (AR), AR (gene 747460), sequence (O97775 whole entry, looked up): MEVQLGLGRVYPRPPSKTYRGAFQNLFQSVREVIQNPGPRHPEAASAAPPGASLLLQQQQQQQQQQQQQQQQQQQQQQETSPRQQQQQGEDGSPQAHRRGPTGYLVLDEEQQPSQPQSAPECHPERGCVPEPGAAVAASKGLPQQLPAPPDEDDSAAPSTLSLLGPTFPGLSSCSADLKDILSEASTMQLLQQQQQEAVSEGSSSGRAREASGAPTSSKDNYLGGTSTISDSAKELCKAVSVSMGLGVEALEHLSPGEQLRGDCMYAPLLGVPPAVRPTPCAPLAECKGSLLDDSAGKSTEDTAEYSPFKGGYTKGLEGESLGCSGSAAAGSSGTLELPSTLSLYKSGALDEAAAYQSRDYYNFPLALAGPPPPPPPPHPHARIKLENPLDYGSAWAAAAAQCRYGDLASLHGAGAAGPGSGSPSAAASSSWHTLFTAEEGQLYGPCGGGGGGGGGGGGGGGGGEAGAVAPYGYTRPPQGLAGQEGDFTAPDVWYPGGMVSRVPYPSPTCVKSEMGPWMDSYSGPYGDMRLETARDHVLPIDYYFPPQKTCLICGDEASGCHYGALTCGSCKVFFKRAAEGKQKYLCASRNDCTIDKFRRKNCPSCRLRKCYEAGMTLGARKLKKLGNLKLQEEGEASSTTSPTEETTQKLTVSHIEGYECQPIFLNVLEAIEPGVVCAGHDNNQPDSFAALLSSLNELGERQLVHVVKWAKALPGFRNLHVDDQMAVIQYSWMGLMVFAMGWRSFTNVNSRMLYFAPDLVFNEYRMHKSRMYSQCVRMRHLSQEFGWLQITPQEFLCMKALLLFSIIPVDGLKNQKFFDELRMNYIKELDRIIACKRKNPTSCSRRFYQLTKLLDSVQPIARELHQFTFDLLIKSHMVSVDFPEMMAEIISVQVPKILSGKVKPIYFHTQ
In short: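 Radioligand binding to chimpanzee AR expressed in Sf9/Sf21 cells, cell-free, measured 72 h after dosing by lysate-based scintillation counting. Loss of signal vs DMSO; initial duplicate screen at 25 uM, actives retested in concentration series.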

[17] = molecular target: Glutamate receptor ionotropic, kainate 1 (Rattus norvegicus) (UniProt P22756); assay: NVS_IC_rKAR: NovaScreen (NVS) Ion Channel Assay for rat Kainic Acid Receptors (KAR) (AID 2283334; active = hit-call score of the fitted dose curve at least 0.9, where 1 is the maximum; inactive = score below 0.9)
In short: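 Rat forebrain membrane preparation incubated 1 h with radioligand and test chemical; bound signal read by filtration and scintillation. Single-concentration screen at 25 uM, then concentration series to 50 uM maximum.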

## OC(c1ccc(Cl)cc1)(c1ccc(Cl)cc1)C(Cl)(Cl)Cl
[1]
  outcome: inactive
[2]
  outcome: inactive
[3]
  outcome: inactive
[4]
  outcome: inactive
[5]
  outcome: inactive
[6]
  outcome: inactive
[7]
  AC50: 11.8 µM (active)

## COc1ccc(-c2ccccc2)cc1NNC(=O)OC(C)C
[1]
  AC50: 0.0966 µM (active)
[4]
  outcome: inactive
[7]
  outcome: inactive
[8]
  outcome: inactive
[9]
  outcome: inactive
[10]
  outcome: inactive

## Nc1cnn(-c2ccccc2)c(=O)c1Cl
[11]
  outcome: inactive
[3]
  outcome: inactive
[4]
  outcome: inactive
[6]
  outcome: inactive
[7]
  outcome: inactive

## COCC(=O)N(c1c(C)cccc1C)C(C)C(=O)OC (configuration not stated)
[1]
  AC50: 25 µM (active)
[12]
  outcome: inactive
[13]
  outcome: inactive
[4]
  outcome: inactive
[7]
  outcome: inactive

## CCOC(=O)C(C)OC(=O)c1cc(Oc2ccc(C(F)(F)F)cc2Cl)ccc1[N+](=O)[O-] (configuration not stated)
[1]
  AC50: 6.45 µM (active)
[13]
  outcome: inactive
[2]
  outcome: inactive
[4]
  outcome: inactive
[6]
  outcome: inactive
[7]
  outcome: inactive

## CC1(C)C(C=C(Cl)Cl)C1C(=O)OC(C#N)c1cccc(Oc2ccccc2)c1 (configuration not stated)
[1]
  AC50: 5.01 µM (active)
[12]
  outcome: inactive
[2]
  outcome: inactive
[3]
  outcome: inactive
[4]
  outcome: inactive
[6]
  outcome: inactive
[7]
  outcome: inactive

## CCCN(CC)CC1COC2(CCC(C(C)(C)C)CC2)O1 (configuration not stated)
[14]
  AC50: 9.84 µM (active)
[15]
  AC50: 9.65 µM (active)
[4]
  outcome: inactive
[6]
  outcome: inactive

## CC(C)Oc1cccc(NC(=O)c2ccccc2C(F)(F)F)c1
[1]
  AC50: 0.28 µM (active)
[13]
  outcome: inactive
[2]
  outcome: inactive
[4]
  outcome: inactive
[7]
  outcome: inactive

## CC1(C)C(C(=O)OC(C#N)c2cccc(Oc3ccccc3)c2)C1(C)C (configuration not stated)
[1]
  outcome: inactive
[4]
  outcome: inactive
[6]
  outcome: inactive
[7]
  outcome: inactive

## Cc1nc(N(C)C)nc(OC(=O)N(C)C)c1C
[1]
  AC50: 19 µM (active)
[4]
  outcome: inactive
[6]
  outcome: inactive
[7]
  outcome: inactive

## Clc1nc(Cl)nc(Nc2ccccc2Cl)n1
[1]
  AC50: 1.3 µM (active)
[4]
  outcome: inactive
[6]
  outcome: inactive
[7]
  outcome: inactive

## CCOP(=O)(OCC)Oc1nc(Cl)c(Cl)cc1Cl
[1]
  AC50: 1.6 µM (active)
[13]
  AC50: 16.1 µM (active)
[4]
  outcome: inactive
[6]
  outcome: inactive
[7]
  outcome: inactive
[8]
  AC50: 33.2 µM (active)
[9]
  outcome: inactive

## Cn1c(-c2ccccc2)cc(-c2ccccc2)[n+]1C
[14]
  AC50: 33.3 µM (active)
[15]
  outcome: inactive
[4]
  outcome: inactive
[6]
  outcome: inactive
[7]
  outcome: inactive

## COP(=S)(OC)SCn1nnc2ccccc2c1=O
[1]
  AC50: 13.6 µM (active)
[13]
  outcome: inactive
[16]
  AC50: 16.1 µM (active)
[4]
  outcome: inactive
[6]
  outcome: inactive
[7]
  outcome: inactive
[8]
  outcome: inactive
[9]
  outcome: inactive

## CO/N=C(/C1=NOCCO1)c1ccccc1Oc1ncnc(Oc2ccccc2Cl)c1F
[17]
  outcome: inactive
[4]
  outcome: inactive
[6]
  outcome: inactive

## N#Cc1c(Cl)cccc1Cl
[1]
  outcome: inactive
[12]
  outcome: inactive
[13]
  outcome: inactive
[2]
  outcome: inactive
[4]
  outcome: inactive
[6]
  outcome: inactive
[7]
  outcome: inactive
